Experimental data taken from PubChem BioAssay AID435019 (Southern Research Specialized Biocontainment Screening …, 2010).
The campaign covered roughly 2,300 compounds. About 1,200 (52%) were called active. How the calls were made is not given here. The set was probably picked from earlier hits. The list shows a part of the results. Where a call stands in place of a potency, no number is given. Potency and affinity values are given separately.

experiment: mammalian cell cytotoxicity, dose response, cytotoxicity control for M. tuberculosis inhibitor project (AID 435019); settings: cytotoxicity counter-screen; series mostly up to 40 µM;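 further: lower values mean fewer viable cells so more cytotoxicity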

Row | SMILES | outcome
1 | CCOC(=O)CNC(=O)C(Cc1ccccc1)NC(=O)OCc1ccccc1 (centres undefined) | inactive
2 | COc1ccc(-c2cc(C3CCN(C(=O)OC(C)(C)C)CC3)[nH]n2)cc1 | inactive
3 | CCCCCc1ccc(-c2cn(Cc3cccc(OC)c3)nn2)cc1 | inactive
4 | COc1ccc(C(=O)OCCNC(=O)c2c(Cl)nc3ccccn23)cc1 | inactive
5 | CCOC(=O)c1sc2nc3n(c(=O)c2c1C)CCC(C)CC3 (centres undefined) | inactive
6 | CC(OC(=O)c1cc(Cl)ccc1[N+](=O)[O-])C(=O)NC(C)c1ccc(F)cc1 (centres undefined) | inactive
7 | COc1ccccc1NC(=O)C(C)OC(=O)/C=C/c1ccc2ccccc2n1 (centres undefined) | inactive
8 | Cn1c(=O)n(Cc2ccccc2)c(=O)c2c1nc1n2CCCN1C1CCCCC1 | inactive
9 | Cn1c(=O)c2cc(NCc3ccccc3)nnc2n(C)c1=O | inactive
10 | Cc1nn(-c2ccccn2)c2c1-c1nc(N3CCOCC3)ncc1CC2 | inactive
11 | CCOC(=O)CSc1ncc(OC)c(Sc2ccc(OC)cc2)n1 | inactive
12 | Cc1ccc(-c2c[n+](CC(=O)N3c4ccccc4Sc4ccccc43)c3n2CCC3)cc1 | inactive
13 | C=CCN1CC[C@]23c4c5ccc(O)c4O[C@H]2/C(=N/NC(=O)c2ccccc2)CC[C@@]3(O)[C@H]1C5 | inactive
14 | CCOC(=O)c1sc2ncnc(NCC(c3cccs3)N(C)C)c2c1C (centres undefined) | inactive
15 | Cc1cc(C(=O)N/N=C/c2ccc(-c3ccc([N+](=O)[O-])cc3Cl)o2)n[nH]1 | inactive
16 | Cc1c(Cl)c([N+](=O)[O-])nn1Cc1ccc(C(=O)N/N=C\c2cccc(Br)c2)o1 | inactive
17 | CCn1c(SCC(=O)Nc2ccc3c(c2)oc2ccccc23)nnc1-c1ccc(N)cc1 | inactive
18 | CCSCc1nnc(SCC(=O)Nc2cccc(SC)c2)n1C | inactive
19 | Clc1cc(Cl)cc(Nc2ncn[nH]2)c1 | inactive
20 | C/C(CC(=O)Nc1ccc(C)c(Cl)c1)=N\NC(=O)Cc1cnc(N)s1 | inactive

Row | SMILES | outcome
21 | COc1ccc(C(C)=O)cc1COC(=O)c1ccc2ccccc2n1 | inactive
22 | Cc1ccc(C)c(NNC(N)=S)c1 | inactive
23 | COc1ccc(CCNc2cc(-c3ccccc3)nc3ncnn23)cc1 | inactive
24 | O=c1c2c(nc3nc(NCc4ccc(Cl)cc4)[nH]n13)CCC2 | inactive
25 | COC(=O)CCCCC1SCC(NC(=O)c2ccccc2)C1=O (centres undefined) | inactive
26 | N#Cc1ccc(CN2CCN(CC(=O)NCCc3ccc(Cl)cc3Cl)CC2)cc1 | inactive
27 | COc1ccc(SN=C2C(C)=CC(=O)C=C2C)cc1 | inactive
28 | COC(=O)C1C(O)C(C)C(O)C(C)/C=C\C=C(/C)C(=O)Nc2c(C)c(OC(C)=O)c3c(c2O)C(=O)C(C)=C2OCOC(=C23)/C(C)=C/C(C)(O)C(O)C(C)C1O (centres undefined) | inactive
29 | CCc1ccc(/C(C)=N/Nc2cc(Cl)nc(C)n2)cc1 | inactive
30 | C/C(=N/Nc1ccnc2cc(Cl)ccc12)c1ccc(O)cc1 | inactive
31 | Cc1ccc2c(c1)nnn2C1CCN(CC(=O)N2CCN(c3ccc(F)cc3)CC2)CC1 | inactive
32 | C/C(O)=C\c1nc2ccccc2oc1=O | inactive
33 | c1ccc(CCN2CN=C(Nc3nc4ccccc4o3)NC2)cc1 | inactive
34 | CN1CCC(=NNC(=O)C(=O)Nc2ccccc2F)CC1 | inactive
35 | O=C(CCN1C(=O)/C(=C/c2ccccc2)SC1=S)Nc1ccccn1 | inactive
36 | O=C(COC(=O)C1=COCCO1)Nc1cccc(Oc2ccccc2)c1 | inactive
37 | CCOc1ccc2nc(/N=C/c3nc(-c4ccccc4)oc3O)sc2c1 | inactive
38 | Cc1ccc(-c2nnc(C)c(N3CCCC3)n2)cc1 | inactive
39 | O=C(c1cc2ccccc2o1)N1CCN(S(=O)(=O)c2ccc(Cl)s2)CC1 | inactive
